# Measured values as given in PubChem BioAssay (NCI).
# About 79,000 compounds went through this panel and 15% of them were active in at least one assay; those are over-represented in the sample as a whole. Values without a mark were called inactive. Calls of active or inactive are those of the source. Rule as the data show it: active = growth inhibition above about 70%; inactive = the rest.
# Legend:
# [1] = NCI Yeast Anticancer Drug Screen. Data for the mec2-1 strain (AID 157); conditions: S. cerevisiae mec2-1 strain, hits give high values
# Method in brief: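 Test agents were screened against the mec2-1 yeast strain, with defined DNA repair or cell cycle alteration. Growth was scored as inhibition against vehicle-only controls.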
# [2] = NCI Yeast Anticancer Drug Screen. Data for the sgs1 mgt1 strain (AID 161);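 also: 0% = growth of cultures given vehicle only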; conditions: S. cerevisiae sgs1 mgt1 strain, hits give high values
# Method in brief: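 Inhibition of yeast growth, normalised to vehicle-treated controls, is reported for a strain bearing genetic alterations in DNA damage repair.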
# [3] = NCI Yeast Anticancer Drug Screen. Data for the CLN2oe strain (AID 163);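 also: 0% = growth of vehicle-only control cultures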; conditions: S. cerevisiae CLN2oe strain, hits give high values
# Method in brief: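 Here, growth inhibition in a cell-cycle-altered yeast strain after compound exposure was quantified against vehicle control growth.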
# [4] = NCI Yeast Anticancer Drug Screen. Data for the cln2 rad14 strain (AID 165);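 also: 0% = growth equal to vehicle treated cultures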; conditions: S. cerevisiae cln2 rad14 strain, hits give high values
# Method in brief: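 Growth of compound-exposed yeast (cln2 rad14 genotype) measured and expressed as inhibition relative to vehicle.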
# [5] = NCI Yeast Anticancer Drug Screen. Data for the bub3 strain (AID 167); conditions: S. cerevisiae bub3 mutant strain, hits give high values
# Method in brief: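 Yeast carrying a defined mutation is treated with each compound, and growth is compared with that of vehicle-exposed cells to give inhibition.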
# [6] = NCI Yeast Anticancer Drug Screen. Data for the wt2 strain (AID 169);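 also: 0% = growth of vehicle-treated yeast cultures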; conditions: S. cerevisiae wt2 strain growth inhibition, hits give high values
# Method in brief: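 Genetically defined yeast strains from a DNA-repair/cell-cycle panel were used. Compound-exposed yeast growth was measured, and the inhibition was calculated relative to vehicle treatment.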
# [7] = NCI Yeast Anticancer Drug Screen. Data for the sgs1 strain (AID 173);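 also: 0% = growth of vehicle-only control cultures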; conditions: S. cerevisiae sgs1 mutant, hits give high values
# Method in brief: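 Relative growth inhibition, referenced to vehicle, was determined in a yeast strain with a defined alteration affecting DNA damage repair or cell cycle control after compound exposure.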
# [8] = NCI Yeast Anticancer Drug Screen. Data for the mlh1 rad18 strain (AID 175); conditions: S. cerevisiae mlh1 rad18 strain growth inhibition, hits give high values
# Method in brief: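 In this whole-cell yeast screen, a strain with altered DNA damage repair is challenged with compound, and its growth is measured against matched vehicle-treated controls.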
# [9] = NCI Yeast Anticancer Drug Screen. Data for the rad18 strain (AID 177); conditions: S. cerevisiae rad18 mutant growth inhibition, hits give high values
# Method in brief: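 Screen uses a yeast strain with a defined lesion in DNA damage repair; compound effect is read as loss of growth compared to untreated vehicle cultures.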
# [10] = NCI Yeast Anticancer Drug Screen. Data for the wt1 strain (AID 149);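 also: 0% = growth of vehicle-treated wt1 cultures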; conditions: S. cerevisiae wt1 strain (SPY 50644) growth inhibition, hits give high values
# Method in brief: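 wt1 yeast, compound-treated; % growth inhibition vs vehicle control.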
# [11] = NCI Yeast Anticancer Drug Screen. Data for the rad50EPP+ strain (AID 151);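 also: 0% = growth of vehicle-treated control cultures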; conditions: S. cerevisiae rad50 mutant strain, hits give high values
# Method in brief: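 One strain with a rad50 alteration (rad50EPP+) was compound-treated, its growth then compared to that of vehicle controls.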
# [12] = NCI Yeast Anticancer Drug Screen. Data for the mgt1 strain (AID 153); conditions: S. cerevisiae mgt1 mutant growth inhibition, hits give high values
# Method in brief: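 After exposure of the mgt1 yeast mutant to compound, growth was measured and reported as inhibition compared with vehicle controls.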
# [13] = NCI Yeast Anticancer Drug Screen. Data for the rad50 strain (AID 155);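 also: 0% = growth of vehicle-only cultures of the same strain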; conditions: S. cerevisiae rad50 strain growth inhibition, hits give high values
# Method in brief: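 Genetically altered yeast (DNA repair pathway); compound treatment; growth inhibition vs vehicle ctrl.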
# [14] = NCI Yeast Anticancer Drug Screen. Data for the rad14 strain (AID 159);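 also: 0% = growth of vehicle-treated control cultures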; conditions: S. cerevisiae rad14 strain growth inhibition, hits give high values
# Method in brief: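 Test compounds were applied to a repair-deficient yeast strain. Its growth was then compared with that of cultures given vehicle alone, and inhibition was expressed relative to those controls.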
# [15] = NCI Yeast Anticancer Drug Screen. Data for the mlh1 strain (AID 171);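 also: 0% = growth of vehicle-treated control cultures of the same strain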; conditions: S. cerevisiae mlh1 strain growth inhibition, hits give high values
# Method in brief: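 Here the genetically defined yeast mutant is grown with each compound, and the extent to which its growth falls below that of vehicle-exposed cells is reported.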
# [16] = at 5.0 µM (retest, dose inferred, filed as 0.5)
# [17] = at 50.0 µM (retest, dose inferred, filed as 5.0)
smiles,measurement,setting,value
CC(C)(C(=O)NN)c1ccccc1,growth inhibition,[1]; at 100.0 µM,83% (active)
same,growth inhibition,[2]; [16],14%
same,growth inhibition,[2]; [17],98% (active)
same,growth inhibition,[2]; at 50.0 µM,14.9%
same,growth inhibition,[3]; at 1.2 µM,-7%
same,growth inhibition,[3]; at 3.7 µM,-1%
same,growth inhibition,[3]; at 11.0 µM,27%
same,growth inhibition,[3]; at 33.0 µM,51%
same,growth inhibition,[3]; at 100.0 µM,81% (active)
same,growth inhibition,[4]; [16],20%
same,growth inhibition,[4]; [17],88% (active)
same,growth inhibition,[4]; at 50.0 µM,55.5%
same,growth inhibition,[5]; at 1.2 µM,-3%
same,growth inhibition,[5]; at 3.7 µM,0%
same,growth inhibition,[5]; [16],-14%
same,growth inhibition,[5]; at 11.0 µM,34%
same,growth inhibition,[5]; at 33.0 µM,70% (active)
same,growth inhibition,[5]; [17],97% (active)
same,growth inhibition,[5]; at 50.0 µM,52%
same,growth inhibition,[5]; at 100.0 µM,94% (active)
same,growth inhibition,[6]; at 1.2 µM,1%
same,growth inhibition,[6]; at 3.7 µM,10%
same,growth inhibition,[6]; at 11.0 µM,28%
same,growth inhibition,[6]; at 33.0 µM,42%
same,growth inhibition,[6]; at 100.0 µM,83% (active)
same,growth inhibition,[7]; at 1.2 µM,0%
same,growth inhibition,[7]; at 3.7 µM,13%
same,growth inhibition,[7]; at 11.0 µM,41%
same,growth inhibition,[7]; at 33.0 µM,71% (active)
same,growth inhibition,[7]; at 100.0 µM,94% (active)
same,growth inhibition,[8]; [16],63%
same,growth inhibition,[8]; [17],99% (active)
same,growth inhibition,[8]; at 50.0 µM,62.9%
same,growth inhibition,[9]; at 1.2 µM,2%
same,growth inhibition,[9]; at 3.7 µM,8%
same,growth inhibition,[9]; at 11.0 µM,46%
same,growth inhibition,[9]; at 33.0 µM,70% (active)
same,growth inhibition,[9]; at 100.0 µM,92% (active)
COc1ccc(/C=C2\CCc3ccccc3C2=O)cc1OC,growth inhibition,[10]; at 1.2 µM,-13%
same,growth inhibition,[10]; at 3.7 µM,-2%
same,growth inhibition,[10]; at 11.0 µM,-11%
same,growth inhibition,[10]; at 33.0 µM,24%
same,growth inhibition,[10]; at 100.0 µM,88% (active)
same,growth inhibition,[11]; at 1.2 µM,-24%
same,growth inhibition,[11]; at 3.7 µM,-26%
same,growth inhibition,[11]; at 11.0 µM,1%
same,growth inhibition,[11]; at 33.0 µM,32%
same,growth inhibition,[11]; at 100.0 µM,40%
same,growth inhibition,[12]; at 1.2 µM,2%
same,growth inhibition,[12]; at 3.7 µM,5%
same,growth inhibition,[12]; at 11.0 µM,21%
same,growth inhibition,[12]; at 33.0 µM,67%
same,growth inhibition,[12]; at 100.0 µM,89% (active)
same,growth inhibition,[13]; at 1.2 µM,3%
same,growth inhibition,[13]; at 3.7 µM,-2%
same,growth inhibition,[13]; [16],36%
same,growth inhibition,[13]; at 11.0 µM,-1%
same,growth inhibition,[13]; at 33.0 µM,22%
same,growth inhibition,[13]; [17],51%
same,growth inhibition,[13]; at 50.0 µM,83.3% (active)
same,growth inhibition,[13]; at 100.0 µM,82% (active)
same,growth inhibition,[1]; at 1.2 µM,-36%
same,growth inhibition,[1]; at 3.7 µM,-8%
same,growth inhibition,[1]; [16],-11%
same,growth inhibition,[1]; at 11.0 µM,-22%
same,growth inhibition,[1]; at 33.0 µM,24%
same,growth inhibition,[1]; [17],66%
same,growth inhibition,[1]; at 50.0 µM,60.3%
same,growth inhibition,[1]; at 100.0 µM,90% (active)
same,growth inhibition,[14]; at 1.2 µM,-16%
same,growth inhibition,[14]; at 3.7 µM,-13%
same,growth inhibition,[14]; at 11.0 µM,-20%
same,growth inhibition,[14]; at 33.0 µM,19%
same,growth inhibition,[14]; at 100.0 µM,80% (active)
same,growth inhibition,[3]; at 1.2 µM,21%
same,growth inhibition,[3]; at 3.7 µM,22%
same,growth inhibition,[3]; at 11.0 µM,29%
same,growth inhibition,[3]; at 33.0 µM,37%
same,growth inhibition,[3]; at 100.0 µM,92% (active)
same,growth inhibition,[5]; at 1.2 µM,24%
same,growth inhibition,[5]; at 3.7 µM,29%
same,growth inhibition,[5]; [16],25%
same,growth inhibition,[5]; at 11.0 µM,51%
same,growth inhibition,[5]; at 33.0 µM,76% (active)
same,growth inhibition,[5]; [17],95% (active)
same,growth inhibition,[5]; at 50.0 µM,87.6% (active)
same,growth inhibition,[5]; at 100.0 µM,94% (active)
same,growth inhibition,[6]; at 1.2 µM,-38%
same,growth inhibition,[6]; at 3.7 µM,-25%
same,growth inhibition,[6]; at 11.0 µM,-28%
same,growth inhibition,[6]; at 33.0 µM,53%
same,growth inhibition,[6]; at 100.0 µM,91% (active)
same,growth inhibition,[15]; at 1.2 µM,20%
same,growth inhibition,[15]; at 3.7 µM,29%
same,growth inhibition,[15]; at 11.0 µM,26%
same,growth inhibition,[15]; at 33.0 µM,79% (active)
same,growth inhibition,[15]; at 100.0 µM,91% (active)
same,growth inhibition,[7]; at 1.2 µM,-6%
same,growth inhibition,[7]; at 3.7 µM,-26%
same,growth inhibition,[7]; at 11.0 µM,-12%
same,growth inhibition,[7]; at 33.0 µM,35%
same,growth inhibition,[7]; at 100.0 µM,93% (active)
same,growth inhibition,[8]; [16],10%
same,growth inhibition,[8]; [17],91% (active)
same,growth inhibition,[8]; at 50.0 µM,63.5%
same,growth inhibition,[9]; at 1.2 µM,-20%
same,growth inhibition,[9]; at 3.7 µM,-10%
same,growth inhibition,[9]; at 11.0 µM,-18%
same,growth inhibition,[9]; at 33.0 µM,19%
same,growth inhibition,[9]; at 100.0 µM,88% (active)
